Reference: PubChem BioAssay AID1362 (SRMLSC, 2008)
About 4,000 (2.1%) of roughly 190,000 compounds were called active. Cut-off read from the data, not from the text of the source: active = inhibition above about 58%; inactive = the rest, inconclusive results apart; tested in S. cerevisiae. Many of the other results were omitted from the sample, so actives are more common in it than they were.

Test: growth inhibition of WT strain, primary screen, mitochondrial fusion inhibitor project, WT and mutant strains, chemical genetic (AID 1362)
Details: mitochondrial fusion phenotypic screen, at 10 µM
[1] = WT strain, growth inhibition, stronger effect = higher value

## C=CCn1c(CCc2ccc(OC(C)C)cc2)n[nH]c1=S
[1]
  inhibition: -7.58% (inactive)
Mutant strain inhibition
  inhibition: -5.68%

## CCCCCC(O)c1cccc(OCc2ccc3ccccc3n2)c1 (stereo not given)
[1]
  inhibition: 77.5% (active)
Mutant strain inhibition
  inhibition: 12.2%

## CCC(C)(C)NC(=O)/C=C/c1cc(OC)c(OC)c(S(=O)(=O)N2CCc3ccccc32)c1
[1]
  inhibition: 7.15% (inactive)
Mutant strain inhibition
  inhibition: 8.01%

## CCCn1c(C(O)c2ccc(OCC)cc2)nc2ccccc21 (stereo not given)
[1]
  inhibition: 16.9% (inactive)
Mutant strain inhibition
  inhibition: 18.6%

## COc1cccc(-c2cc3nc4c(c(N5CCC6(CC5)OCCO6)n3n2)CCCC4)c1
[1]
  inhibition: 69.6% (active)
Mutant strain inhibition
  inhibition: 33.9%

## Cc1ccccc1OCC(O)CN1CCN(c2ccccn2)CC1 (stereo not given)
[1]
  inhibition: 5.12% (inactive)
Mutant strain inhibition
  inhibition: 6.35%

## Cc1nc2sc(C(=O)c3ccccc3)c(N)c2c2c1CCCC2
[1]
  inhibition: 66.8% (active)
Mutant strain inhibition
  inhibition: 35.7%

## CCOc1cc(/C=N/O)cc(Br)c1OC
[1]
  inhibition: -2.36% (inactive)
Mutant strain inhibition
  inhibition: -20.3%

## COc1ccc(C2CC(=O)Nc3sc(=N)c4c(N)c(C#N)c(N)nc4c32)cc1OC (stereo not given)
[1]
  inhibition: -16.8% (inactive)
Mutant strain inhibition
  inhibition: -4.44%

## COc1cc(/C=C/C(=O)OCC(=O)Nc2cccc(Oc3ccccc3)c2)ccc1O
[1]
  inhibition: 68.3% (active)
Mutant strain inhibition
  inhibition: 29%

## Cc1ccc(C)c(NC(=S)NNC(=O)c2csc(C)c2)c1
[1]
  inhibition: -2.09% (inactive)
Mutant strain inhibition
  inhibition: -14.4%

## COc1ccc(-n2c(C)cc(C(=O)CSc3nnc(-c4cccs4)o3)c2C)cc1
[1]
  inhibition: 4.34% (inactive)
Mutant strain inhibition
  inhibition: 23%

## CC(=O)NC(Cc1ccccc1)C(=O)NC1CCN(c2ncccc2[N+](=O)[O-])CC1 (stereo not given)
[1]
  inhibition: 6.05% (inactive)
Mutant strain inhibition
  inhibition: 4.93%

## CCC(C)(C)NC(=O)CN(C(=O)CCC(=O)Nc1cc(C)ccn1)c1ccc2c(c1)OCCO2
[1]
  inhibition: 3.35% (inactive)
Mutant strain inhibition
  inhibition: -3.2%

## Cc1cc(C)cc(C(=O)NC2C(=O)N3C(C(=O)O)=C(CSc4nnc(C)s4)CSC23)c1 (stereo not given)
[1]
  inhibition: 4% (inactive)
Mutant strain inhibition
  inhibition: -0.51%

## Cc1ccc2nc(-c3ccccc3)cc(C(=O)O)c2c1
[1]
  inhibition: 3.84% (inactive)
Mutant strain inhibition
  inhibition: 0.25%

## Cc1ccc(SCCC(=O)Nc2cc(C)on2)cc1
[1]
  inhibition: 10.3% (inactive)
Mutant strain inhibition
  inhibition: -8.98%

## COc1ccc(-c2nn(-c3ccccc3)cc2C(=O)Nc2nccs2)cc1OC
[1]
  inhibition: 26.6% (inactive)
Mutant strain inhibition
  inhibition: -2.08%

## c1n[nH]c(NCc2ccc3c(c2)OCO3)n1
[1]
  inhibition: 76.9% (active)
Mutant strain inhibition
  inhibition: 23%

## COc1ccc2c(c1)CCc1c(C(=O)N3CCCC3)noc1-2
[1]
  inhibition: -10.3% (inactive)
Mutant strain inhibition
  inhibition: -6.91%

## O=c1[nH]c(CN2CCOCC2)nc2scc(-c3ccccc3)c12
[1]
  inhibition: 5.72% (inactive)
Mutant strain inhibition
  inhibition: -6.95%

## COc1ccc(OC)c(NC(=O)CN2CCN(C(=O)c3ccco3)CC2)c1
[1]
  inhibition: -14.9% (inactive)
Mutant strain inhibition
  inhibition: -24.9%

## CCOc1cc(NC(=O)CCl)c(OCC)cc1NC(C)=O
[1]
  inhibition: -12.2% (inactive)
Mutant strain inhibition
  inhibition: 11.6%

## CC(C)OCC(O)CN1CCN(C(c2ccccc2)c2ccccc2)CC1 (stereo not given)
[1]
  inhibition: 11% (inactive)
Mutant strain inhibition
  inhibition: 3.96%

## Oc1ccc(CNc2ccccc2O)cc1
[1]
  inhibition: 62% (active)
Mutant strain inhibition
  inhibition: 57.4%

## O=C(C1CCCO1)N1CCN(C(=S)Nc2cccc(Cl)c2)CC1 (stereo not given)
[1]
  inhibition: -4.05% (inactive)
Mutant strain inhibition
  inhibition: 25.8%

## CC1=NNC(=O)C1CCC(=O)N/N=C\c1ccc(Cl)c(Cl)c1 (stereo not given)
[1]
  inhibition: -6.04% (inactive)
Mutant strain inhibition
  inhibition: 2.78%

## O=C(NCCCN1CCOCC1)c1ccccc1NS(=O)(=O)c1ccc(F)cc1
[1]
  inhibition: -8.48% (inactive)
Mutant strain inhibition
  inhibition: 6.56%

## CO/N=C/c1cn(-c2ccc(Cl)cc2)nn1
[1]
  inhibition: -5.72% (inactive)
Mutant strain inhibition
  inhibition: -2.58%

## CCn1c(=S)[nH]c2sc3c(c2c1=O)CCCCC3
[1]
  inhibition: 44.5% (inactive)
Mutant strain inhibition
  inhibition: 47.1%

## Nc1ccc(Nc2ccccc2)cc1
[1]
  inhibition: 74.9% (active)
Mutant strain inhibition
  inhibition: 46%

## CC(C(=O)NC1CCCC1)N(c1ccc(Oc2ccccc2)cc1)S(C)(=O)=O (stereo not given)
[1]
  inhibition: 20.8% (inactive)
Mutant strain inhibition
  inhibition: 6.65%

## Cn1c(SCc2c(F)cccc2Cl)nnc1-c1cnccn1
[1]
  inhibition: 4.78% (inactive)
Mutant strain inhibition
  inhibition: -6.62%

## COc1cccc(C(=O)Oc2cc(C)[nH]c(=O)c2[N+](=O)[O-])c1
[1]
  inhibition: 15.8% (inactive)
Mutant strain inhibition
  inhibition: -9.84%

## OCC1(CCOc2ccccc2)CCN(Cc2cn[nH]c2-c2ccccc2)CC1
[1]
  inhibition: 15.8% (inactive)
Mutant strain inhibition
  inhibition: -2.31%

## Cn1c(SCC(=O)Nc2ccc(Br)cc2F)nnc1-c1ccco1
[1]
  inhibition: -5.72% (inactive)
Mutant strain inhibition
  inhibition: -9.59%

## COC(=O)c1sccc1NC(=O)c1csc2c1CCCC2
[1]
  inhibition: 71.3% (active)
Mutant strain inhibition
  inhibition: 48.8%

## O=C(Nc1ccc(Cl)cn1)c1ccc2c(c1)OCCO2
[1]
  inhibition: 27.3% (inactive)
Mutant strain inhibition
  inhibition: 29%

## S=C(NCCc1ccccc1)NCc1ccccc1Cl
[1]
  inhibition: 62% (active)
Mutant strain inhibition
  inhibition: 35.9%

## CCCN(CCC)c1ccc(C(O)c2nnc(-c3ccccc3)o2)cc1 (stereo not given)
[1]
  inhibition: 76.5% (active)
Mutant strain inhibition
  inhibition: 31.6%

## CCCCCCCCn1c2c(c(=N)c3c1CCC3)CCCC2
[1]
  inhibition: 80.6% (active)
Mutant strain inhibition
  inhibition: 77.5%

## COc1cc(NC(=S)N2CCCC(C)C2)c(OC)cc1Cl (stereo not given)
[1]
  inhibition: -3.52% (inactive)
Mutant strain inhibition
  inhibition: 1.38%

## COc1ccc(Cl)cc1NC(=O)C(C)N1CCc2ccccc21 (stereo not given)
[1]
  inhibition: 54% (inactive)
Mutant strain inhibition
  inhibition: 18.4%

## O=C(c1ccco1)N1CCN(c2cccc(Cl)c2)CC1
[1]
  inhibition: 7.68% (inactive)
Mutant strain inhibition
  inhibition: -0.39%

## CC1(C)CC(=O)c2cnc3nc4ccccc4n3c2C1
[1]
  inhibition: 16.6% (inactive)
Mutant strain inhibition
  inhibition: -7.45%

## C/C(=C\C(=O)c1cccnc1)Nc1ccc(C)c(C)c1
[1]
  inhibition: 21.1% (inactive)
Mutant strain inhibition
  inhibition: 23%

## CC(=O)c1ccc(N2CCN(CC(=O)Nc3ccccc3N3CCOCC3)CC2)cc1
[1]
  inhibition: -16% (inactive)
Mutant strain inhibition
  inhibition: 4.64%

## COc1ccc(C(=O)NCC(=O)N/N=C/c2ccc([N+](=O)[O-])s2)cc1OC
[1]
  inhibition: -4.24% (inactive)
Mutant strain inhibition
  inhibition: -9.98%

## CC1=CC2=NC(=O)CC(C)(C(=O)N(CC(=O)NC(C)(C)C)Cc3ccccc3)N2C=C1 (stereo not given)
[1]
  inhibition: -18.1% (inactive)
Mutant strain inhibition
  inhibition: -9.57%

## CCCCCCCC1(C)NC(=O)N(CC(=O)Nc2cc(C)on2)C1=O (stereo not given)
[1]
  inhibition: 3.19% (inactive)
Mutant strain inhibition
  inhibition: -21%

## CCOc1ccc2c(c1)C(c1ccc(C)cc1)=NNC(c1ccc(C)cc1)=N2
[1]
  inhibition: 45.3% (inactive)
Mutant strain inhibition
  inhibition: 35.7%

## CSc1ccccc1NC(=O)CN(C)CC(=O)Nc1ccc(Cl)cc1[N+](=O)[O-]
[1]
  inhibition: 70% (active)
Mutant strain inhibition
  inhibition: 21.8%

## O=C(CCn1c(=S)[nH]c2ccccc2c1=O)NCCCN1CCCC1=O
[1]
  inhibition: -5% (inactive)
Mutant strain inhibition
  inhibition: -5.53%

## COc1cc(/C=C/C(=O)OCC(=O)NC(=O)NCc2ccccc2)ccc1OCC#N
[1]
  inhibition: 6.54% (inactive)
Mutant strain inhibition
  inhibition: 3.13%

## C/C(=C\c1ccco1)CN1CCC(N2CCC(C(=O)N3CCOCC3)CC2)CC1
[1]
  inhibition: -2.61% (inactive)
Mutant strain inhibition
  inhibition: 2.35%

## CCC(=O)c1ccc(N2CCN(C(=O)c3cc([N+](=O)[O-])ccc3F)CC2)c(F)c1
[1]
  inhibition: 10.4% (inactive)
Mutant strain inhibition
  inhibition: 5.39%

## Cc1cccc(NC(=O)c2sc(-c3ccccc3)nc2-c2ccc([N+](=O)[O-])cc2)c1
[1]
  inhibition: 2.52% (inactive)
Mutant strain inhibition
  inhibition: -6.51%

## CC(=O)c1ccc(NC(=O)C(C)NCc2ccc(Cl)cc2)cc1 (stereo not given)
[1]
  inhibition: 26.3% (inactive)
Mutant strain inhibition
  inhibition: -21.6%

## CC(=O)n1cc([C@@H]2C=C(C(=O)N3CCN(Cc4ccc5c(c4)OCO5)CC3)O[C@H](OCc3ccc(CO)cc3)C2)c2ccccc21
[1]
  inhibition: 1.15% (inactive)
Mutant strain inhibition
  inhibition: 3.61%

## CS(=O)(=O)N(CC(O)Cn1c2ccccc2c2ccccc21)c1cccc2ccccc12 (stereo not given)
[1]
  inhibition: 31.9% (inactive)
Mutant strain inhibition
  inhibition: 7.33%
